Measurements published in ChEMBL document CHEMBL3988442, “University of Dundee, Small-Polar-MMV Screening Library” (2021).
The whole screen tested about 48,000 compounds, of which about 13,000 (27%) showed an effect of 50% or more. Some of the results follow.

system: Wolbachia pipientis; assay: Anti-Wolbachia Cell-Based Screen; type: functional; parameters: scale not given: in the data most compounds retested in dose-response had high values; settings: 5 µM

Compound	Percent Effect [%]
CCC(CC)n1nc(C)cc1NC(=O)C1CCCO1 (stereo not given)	0.9599
CC(CNC(=O)c1ccon1)Oc1cccc(Br)c1 (stereo not given)	-16.92
O=C(C1CCC2(CCN(c3ncccn3)CC2)CO1)N1CCCC1 (stereo not given)	10.33
CN1[C@H]2CC[C@@H]1CN(C(=O)CCc1csc(N)n1)CC2	2.348
Cc1nc(C)n(CC2CN(Cc3nc4ccccc4s3)CCO2)n1 (stereo not given)	214.4
CCN1CCC(CNC(=O)c2cc(Cl)c[nH]2)CC1	93.05
NC(=O)C1CCCN(c2ncnc3c2Cc2ccccc2OC3)C1 (stereo not given)	10.44
O=C(O)C(F)(F)F.O=C(O)C(F)(F)F.c1ccc(OCc2n[nH]c3c2CN(CC2CC2)C3)nc1	5.634
CC(=O)Nc1nc(CN2CCOC(Cn3cccn3)C2)cs1 (stereo not given)	107.9
CC[C@@H](CO)NC(=O)c1cccc(CCC(C)(C)O)c1	0.6007
CCC1CCCN(CC(=O)Nc2oc(C)c3c(C)n[nH]c(=O)c23)C1 (stereo not given)	7.246
C=C(C)CN(CC)C(=O)c1cc(F)ccc1NS(C)(=O)=O	23.28
OC(CNCCn1cccn1)c1ccc2c(c1)OCCO2 (stereo not given)	4.861
COc1ccnc(N2CCN(C(=O)CCc3cnn(C)c3)CC2)n1	36.6
CC(=O)NCCNC(=O)Nc1ccc(C)cc1OCc1ccccc1	-17.41
CCc1csc(C2CCCN(C(=O)c3ccc(OC)nc3)C2)n1 (stereo not given)	6.728
O=C(NCc1ccnc(-n2cccn2)c1)C1CC(=O)N(CC2CC2)C1 (stereo not given)	153.4
Fc1ccc(OCCCN2CC(n3cccn3)C2)cc1	3.105
COc1ccc(/C=C/CN2CCN(c3ncccc3C(N)=O)CC2)cc1	-5.557
CNc1cc(C2CCCN2C(=O)CCc2cnn(C)c2C)ccn1 (stereo not given)	114.3
Cn1c(Cn2ccnc2)nnc1C1CCN(Cc2cccnc2N)CC1	-5.827
Fc1ccc2c(c1)CCC2NCc1ccc(N2CCOCC2)cc1 (stereo not given)	-1.344
CC(C)(C)CC(=O)NCCn1nc(C2CCNC2)c2cccnc21.Cl (stereo not given)	117.2
CN(C)CC1(O)CCN(C(=O)c2cnc(-c3ccccn3)nc2)C1 (stereo not given)	-10.46
CCOC(C)c1noc(CN(C)C(=O)c2ccncc2)n1 (stereo not given)	-13.27

Compound	Percent Effect [%]
O=C(c1ccccc1)N1CC[C@H]2C[C@H](c3nnc(C4CC4)o3)O[C@@H]2C1	87.37
CCS(=O)(=O)N1CCC(c2nccn2Cc2ccccn2)CC1	-0.918
CCc1nccn1C1CCCN(C(=O)c2cnn(C)c2C2CC2)C1 (stereo not given)	0.8841
COCCN1CCC(NC(=O)Cn2cc(C)c3ccccc32)CC1	-24.59
Cc1ccc(CN2CCn3c(CN4CCN(C)CC4)cnc3C2C)s1.O=C(O)C(F)(F)F.O=C(O)C(F)(F)F.O=C(O)C(F)(F)F (stereo not given)	98.84
Cc1ccc(C(=O)N2CCC3(CCC(C(=O)NCC4CC4)O3)CC2)o1 (stereo not given)	101.4
CNC(=O)CCCNCc1c(C(C)C)nn(C)c1N(C)C	-0.6366
O=C(O)C(F)(F)F.c1cnc(N2CCO[C@H]3CN(CC4CCC4)C[C@H]32)cn1	107.5
Cc1noc(CCCC(=O)N(CC2CCOC2)C2CC2)n1 (stereo not given)	-3.8
O=C(c1cc(=O)[nH]c(=O)[nH]1)N1CCCCC1c1ccc(F)cc1 (stereo not given)	-19.12
Cn1ncnc1CNC1CCCc2cc(F)ccc21 (stereo not given)	-3.531
O=S(=O)(C/C=C/c1ccccc1)Cc1nc(C2CC2)no1	14.62
COc1cc(F)c(S(=O)(=O)N2CCN(C)Cc3ccccc32)cc1OC	-10.31
COc1ccc(N2Cc3nc(=O)[nH]n3C2=O)cc1	-10.45
O=C(c1cnccn1)N1CCc2onc(CN3CCCC3)c2C1	10.5
O=C(NCc1cccs1)c1nc2c(o1)CN(CC1CC1)C2.O=C(O)C(F)(F)F	-6.948
CCc1ncc2c(n1)CN(C(=O)CC(C)NC(C)=O)C2 (stereo not given)	-5.882
Cc1cc(C)n(CC2CN(CC(=O)Nc3nncs3)CCO2)n1 (stereo not given)	-6.247
Cc1cc(C)c(CNC(=O)N(C)Cc2sccc2C)c(=O)[nH]1	-0.6521
CCc1noc(C)c1C(=O)NCCCC(CC)(CC)C1OCCO1	-8.501
CN(C)CCN1CCC2(CCN(C(=O)c3cccc(F)c3)CC2)C1=O.O=C(O)C(F)(F)F	96.95
Cc1ccsc1-c1nc(CN(C)Cc2cc[nH]n2)c(C)o1	11.99
CN(Cc1nnc(C2CC2)o1)CC1CCCN1c1cccnn1 (stereo not given)	15.59
Cc1csc(CN(C)C(=O)Nc2cc(F)cc(N3CCCC3)c2)n1	1.916
CCc1csc(C2CCCN(C(=O)c3ccc4[nH]nnc4c3)C2)n1 (stereo not given)	100.2
